Of roughly 8,800 targets only a part is listed; those with a hit were picked by preference. About 0.5% of all pairs of compound and target were hits. Unmarked numbers belong to inactive results.
Tests used:
Experiment in all cases: log2 fold change, soluble protein after heating vs DMSO (PISA); higher = thermal stabilisation; K562 lysate, 10 uM; active = over 0.2 and 3.5 SD of the protein, either way, in both replicates (recomputed)
[1] = compound: NCC(=O)Nc1ccc(-n2nc(C(F)(F)F)cc2-c2ccc3c(ccc4ccccc43)c2)cc1
In short: (§1)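 K562 pellets were dounce-homogenised in PBS pH 7.4 containing 1 mM MgCl2, and the crude extract, at 1 mg/mL protein, was exposed to 10 μM compound for 30 min. Aliquots were heated for 3 min across 48°C-58°C, pooled, brought to 0.5% NP-40 at 4°C and spun at 21,000xg for 90 min, with the supernatant taken as soluble protein. TMTpro 16plex LC-MS/MS with equalised channel sums quantified that protein. Values are log-two fold changes in thermal stability relative to solvent controls, taken from duplicates.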

[2] = compound: O=C(CCCCCCC(=O)Nc1ccccc1)NO [vorinostat]
In short: as §1

[3] = compound: O=C(O)c1ccc2c(c1)nc(Nc1cccc(Cl)c1)c1ccncc12 [silmitasertib]
In short: as §1

[4] = compound: O=C1NC(=O)C(c2cnc3ccccn23)=C1c1cn2c3c(cc(F)cc13)CN(C(=O)N1CCCCC1)CC2
In short: as §1

[5] = compound: c1cn2cc(-c3ccc4cn[nH]c4c3)nc(Nc3ccc(N4CCOCC4)cc3)c2n1 [entospletinib]
In short: as §1

Sequence of UniProt P16219 (P16219 whole entry, looked up): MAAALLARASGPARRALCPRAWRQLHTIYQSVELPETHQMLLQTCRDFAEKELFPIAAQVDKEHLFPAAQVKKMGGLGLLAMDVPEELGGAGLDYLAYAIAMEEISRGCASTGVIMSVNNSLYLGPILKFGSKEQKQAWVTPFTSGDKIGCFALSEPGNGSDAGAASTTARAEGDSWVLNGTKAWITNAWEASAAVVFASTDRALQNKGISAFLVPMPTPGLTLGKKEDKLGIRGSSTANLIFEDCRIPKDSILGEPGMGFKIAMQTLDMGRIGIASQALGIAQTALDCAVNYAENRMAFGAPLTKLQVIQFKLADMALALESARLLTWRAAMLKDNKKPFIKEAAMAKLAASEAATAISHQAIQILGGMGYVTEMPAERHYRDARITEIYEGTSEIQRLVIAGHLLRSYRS
Sequence of UniProt Q9Y4X0 (Q9Y4X0 whole entry, looked up): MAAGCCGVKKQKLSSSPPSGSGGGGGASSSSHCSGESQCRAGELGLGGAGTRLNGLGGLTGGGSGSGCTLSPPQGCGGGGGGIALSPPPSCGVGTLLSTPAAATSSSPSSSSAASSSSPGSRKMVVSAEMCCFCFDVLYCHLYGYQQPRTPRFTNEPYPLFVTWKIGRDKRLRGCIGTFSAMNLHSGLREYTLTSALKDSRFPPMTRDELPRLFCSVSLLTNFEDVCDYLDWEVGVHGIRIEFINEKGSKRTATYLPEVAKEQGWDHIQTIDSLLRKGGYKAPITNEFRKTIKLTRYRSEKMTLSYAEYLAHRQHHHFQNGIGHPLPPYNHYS
Sequence of UniProt Q9Y303 (Q9Y303 whole entry, looked up): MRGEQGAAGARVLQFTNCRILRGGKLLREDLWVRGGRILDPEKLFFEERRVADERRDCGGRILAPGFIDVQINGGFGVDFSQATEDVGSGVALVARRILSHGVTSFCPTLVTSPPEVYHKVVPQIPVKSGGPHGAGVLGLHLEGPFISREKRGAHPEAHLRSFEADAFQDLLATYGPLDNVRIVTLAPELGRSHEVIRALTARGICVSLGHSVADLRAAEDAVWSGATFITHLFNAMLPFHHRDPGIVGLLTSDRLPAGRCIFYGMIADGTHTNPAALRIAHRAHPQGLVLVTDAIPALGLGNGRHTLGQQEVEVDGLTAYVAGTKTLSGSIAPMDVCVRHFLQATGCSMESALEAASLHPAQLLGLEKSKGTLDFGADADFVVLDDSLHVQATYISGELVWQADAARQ
Sequence of UniProt Q9UKV3 (Q9UKV3 whole entry, looked up): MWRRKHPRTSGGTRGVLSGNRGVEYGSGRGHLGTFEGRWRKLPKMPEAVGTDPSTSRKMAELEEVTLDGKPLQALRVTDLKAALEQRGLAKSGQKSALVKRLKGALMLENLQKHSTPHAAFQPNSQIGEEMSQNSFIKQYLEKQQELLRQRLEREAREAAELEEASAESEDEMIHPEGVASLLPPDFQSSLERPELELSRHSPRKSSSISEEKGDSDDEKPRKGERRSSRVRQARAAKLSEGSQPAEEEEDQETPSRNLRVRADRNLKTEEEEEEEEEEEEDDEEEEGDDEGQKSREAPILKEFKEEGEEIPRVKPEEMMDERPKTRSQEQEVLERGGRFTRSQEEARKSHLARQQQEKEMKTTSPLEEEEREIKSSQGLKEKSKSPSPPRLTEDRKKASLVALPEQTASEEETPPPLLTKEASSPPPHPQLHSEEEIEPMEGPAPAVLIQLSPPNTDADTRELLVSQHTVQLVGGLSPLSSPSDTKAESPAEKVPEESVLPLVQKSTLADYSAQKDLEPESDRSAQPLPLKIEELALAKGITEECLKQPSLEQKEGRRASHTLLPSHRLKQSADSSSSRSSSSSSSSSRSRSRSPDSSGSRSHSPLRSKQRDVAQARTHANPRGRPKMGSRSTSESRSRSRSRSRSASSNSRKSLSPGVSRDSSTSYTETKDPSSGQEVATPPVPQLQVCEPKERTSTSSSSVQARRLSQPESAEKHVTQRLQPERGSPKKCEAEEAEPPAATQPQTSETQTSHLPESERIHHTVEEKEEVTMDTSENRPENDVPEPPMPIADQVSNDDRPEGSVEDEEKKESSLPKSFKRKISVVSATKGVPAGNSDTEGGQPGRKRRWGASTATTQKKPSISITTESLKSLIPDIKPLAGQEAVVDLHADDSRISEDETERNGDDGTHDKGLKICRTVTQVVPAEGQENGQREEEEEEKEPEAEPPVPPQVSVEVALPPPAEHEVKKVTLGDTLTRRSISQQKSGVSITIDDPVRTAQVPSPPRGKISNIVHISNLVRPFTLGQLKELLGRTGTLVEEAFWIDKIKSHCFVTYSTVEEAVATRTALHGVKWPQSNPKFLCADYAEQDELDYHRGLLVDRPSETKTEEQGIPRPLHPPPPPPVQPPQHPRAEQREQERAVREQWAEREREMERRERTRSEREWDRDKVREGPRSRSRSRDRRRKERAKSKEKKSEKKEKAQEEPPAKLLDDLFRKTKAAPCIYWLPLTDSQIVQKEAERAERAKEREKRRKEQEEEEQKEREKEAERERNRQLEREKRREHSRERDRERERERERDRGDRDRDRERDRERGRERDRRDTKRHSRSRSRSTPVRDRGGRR
Sequence of UniProt Q6NXT1 (Q6NXT1 whole entry, looked up): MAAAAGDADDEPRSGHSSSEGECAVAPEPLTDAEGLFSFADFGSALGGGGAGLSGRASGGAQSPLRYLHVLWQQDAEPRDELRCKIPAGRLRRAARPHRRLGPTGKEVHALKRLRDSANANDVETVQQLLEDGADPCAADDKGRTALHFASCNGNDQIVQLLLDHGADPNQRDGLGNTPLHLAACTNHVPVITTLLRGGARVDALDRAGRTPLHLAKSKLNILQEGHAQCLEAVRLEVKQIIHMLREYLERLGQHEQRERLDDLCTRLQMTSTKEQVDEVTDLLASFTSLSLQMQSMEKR
Sequence of UniProt P05091 (P05091 whole entry, looked up): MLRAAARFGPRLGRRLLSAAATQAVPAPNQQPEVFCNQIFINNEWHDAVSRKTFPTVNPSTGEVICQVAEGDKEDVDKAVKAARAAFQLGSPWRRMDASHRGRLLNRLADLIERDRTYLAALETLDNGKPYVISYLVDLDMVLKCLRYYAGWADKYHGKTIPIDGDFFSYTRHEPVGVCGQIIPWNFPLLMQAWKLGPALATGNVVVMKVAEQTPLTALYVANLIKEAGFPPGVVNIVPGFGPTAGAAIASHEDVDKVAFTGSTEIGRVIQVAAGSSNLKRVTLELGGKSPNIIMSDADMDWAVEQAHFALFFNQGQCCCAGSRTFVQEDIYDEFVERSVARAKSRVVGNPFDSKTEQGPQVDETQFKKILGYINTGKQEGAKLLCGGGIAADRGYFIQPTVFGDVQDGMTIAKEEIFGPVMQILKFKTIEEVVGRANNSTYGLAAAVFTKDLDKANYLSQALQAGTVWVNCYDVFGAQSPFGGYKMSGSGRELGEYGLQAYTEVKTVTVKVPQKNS
Sequence of UniProt O43823 (O43823 whole entry, looked up): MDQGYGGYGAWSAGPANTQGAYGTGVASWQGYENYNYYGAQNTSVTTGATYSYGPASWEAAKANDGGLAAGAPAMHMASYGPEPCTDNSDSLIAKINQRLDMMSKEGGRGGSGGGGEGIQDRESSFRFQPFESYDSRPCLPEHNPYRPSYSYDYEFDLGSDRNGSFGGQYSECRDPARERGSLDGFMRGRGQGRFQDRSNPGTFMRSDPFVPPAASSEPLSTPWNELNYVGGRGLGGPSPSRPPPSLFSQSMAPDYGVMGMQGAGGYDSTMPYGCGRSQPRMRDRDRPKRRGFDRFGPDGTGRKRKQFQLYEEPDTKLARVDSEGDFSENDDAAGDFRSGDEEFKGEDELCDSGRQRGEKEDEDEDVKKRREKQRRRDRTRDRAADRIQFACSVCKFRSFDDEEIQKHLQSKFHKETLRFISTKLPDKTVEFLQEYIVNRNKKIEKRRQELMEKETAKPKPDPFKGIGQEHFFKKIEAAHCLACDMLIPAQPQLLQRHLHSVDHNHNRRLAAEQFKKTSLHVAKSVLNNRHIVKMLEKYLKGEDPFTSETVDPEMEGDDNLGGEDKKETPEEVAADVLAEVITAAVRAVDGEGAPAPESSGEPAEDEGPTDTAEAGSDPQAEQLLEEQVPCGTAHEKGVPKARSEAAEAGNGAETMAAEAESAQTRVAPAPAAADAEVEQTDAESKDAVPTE

Target | log2 fold change [1] | log2 fold change [2] | log2 fold change [3] | log2 fold change [4] | log2 fold change [5]
AKR1B1 (UniProt P15121) | -0.018 | 0.24 (active) | -0.004 | -0.026 | -0.065
ACIN1 isoform 5 (UniProt Q9UKV3) | 0.035 | 0.007 | 0.001 | -0.012 | -0.003
AKAP8 (UniProt O43823) | 0.047 | -0.095 | 0.019 | 0.023 | -0.046
AMMECR1 (UniProt Q9Y4X0) | 0.004 | -0.387 (active) | 0.003 | -0.016 | 0
AMDHD2 isoform 3 (UniProt Q9Y303) | 0.038 | 0.088 | -0.004 | -0.002 | 0.056
ACACA isoform 4 (UniProt Q13085) | -0.003 | -0.449 (active) | 0.016 | -0.003 | 0.027
ALDH2 (UniProt P05091) | -0.068 | 0.627 (active) | 0.009 | 0.019 | -0.009
ACADS (UniProt P16219) | -0.005 | 0.217 | -0.089 | 0.017 | -0.021
ANKRD54 (UniProt Q6NXT1) | 0.023 | -0.245 (active) | 0.007 | -0.076 | -0.006

From the supplement of paper PMC10849652
